rCAG RNA binder – molecules binding r(CAG) RNA repeats; 370,000 compounds, 1.3% hits; r(CAG) RNA repeat, TO-PRO-1 dye displacement fluorescence; inhibition, % at 3 µM;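 active = inhibition above the plate cutoff, the mean of all test compounds on that plate plus 3 SD, cut at about 35% in these data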;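 also: 0% = DMSO alone and 100% = 100 µM mitoxantrone as full dye displacement; higher means more dye released from RNA so lower well fluorescence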
KLK7 zymogen act – activates the human kallikrein-7 zymogen. purified proKLK7, EDANS-DABCYL substrate fluorescence; 100% is mature enzyme control, 0% vehicle. 370,000 compounds, 0.9% hits. activation, % at 7 µM;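 active = activation above the mean of all tested compounds plus 3 SD, computed per campaign excluding outliers beyond control limits, cut at about 13% in these data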
Target sequence (P49862 whole entry, looked up): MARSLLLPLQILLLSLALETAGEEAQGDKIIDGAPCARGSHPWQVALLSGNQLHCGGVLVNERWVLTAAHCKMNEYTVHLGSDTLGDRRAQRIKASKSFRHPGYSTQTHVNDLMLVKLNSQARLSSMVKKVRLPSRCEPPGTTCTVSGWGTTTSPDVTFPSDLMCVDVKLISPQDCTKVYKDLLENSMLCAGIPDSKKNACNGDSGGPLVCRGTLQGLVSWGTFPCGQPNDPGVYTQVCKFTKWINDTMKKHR
ADAM17 inh – inhibits human ADAM17; inhibition, % at 6.95 µM; 370,000 compounds, 0.83% hits; P78536; recombinant ADAM17, EDANS/DABCYL FRET peptide cleavage;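 active = inhibition above the mean of compounds lying between control limits plus 3 SD, set per campaign, cut at about 8.5% in these data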;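 also: 0% = DMSO-only wells as the low control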
MPTP inh – inhibitors of mitochondrial permeability transition pore; isolated mouse mitochondria, Ca2+ swelling absorbance, 30 min; inhibition, % at 10 µM; 360,000 compounds, 1.4% hits;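 active = inhibition of 50% or more, scaled per plate between neutral and stimulator controls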;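 also: 0% = DMSO wells given calcium and 100% = 1 mM EGTA wells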
ADAM10 inh – inhibits human ADAM10; O14672; recombinant ADAM10, EDANS/DABCYL FRET peptide cleavage, 3 h; inhibition, % at 7 µM; 370,000 compounds, 0.62% hits;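 active = inhibition above a per-campaign cutoff equal to the mean of compounds falling between control-based bounds plus 3 SD, cut at about 20% in these data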;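 also: 0% = DMSO wells while the 100% control is not disclosed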
DSG3 Ab inh – human desmoglein-3 autoantibody binding inhibition; DSG3-coupled beads, scFv-anti-DSG3-GFP binding, flow cytometry; hits give low values; AID 588358; P32926; 310,000 compounds, 0.48% hits; binding (percent of control), % at 10 µM;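 active = binding more than 3 SD below its plate's average and above zero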;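 also: hits lower antibody fragment binding to DSG3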
ADAM10 ctr – inhibits human ADAM10 in ADAM17 exosite counter-screen | AID 743256 | 2,900 compounds, 47% hits | shares compounds with ADAM17 inh | recombinant ADAM10, EDANS/DABCYL FRET peptide cleavage, 3 h | inhibition, % at 6.95 µM;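 active = mean inhibition over the triplicate runs exceeds the activity threshold set in the earlier primary screen, cut at about 20% in these data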;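 also: 0% = DMSO wells and 100% = marimastat wells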
ADAM17 confirm – confirmation of inhibitors of human ADAM17; inhibition, % at 6.95 µM; recombinant ADAM17, EDANS/DABCYL QFRET peptide cleavage; shares compounds with ADAM17 inh; 2,900 compounds, 65% hits;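 active = mean inhibition across replicates above the hit cutoff set in the primary screen, cut at about 8.5% in these data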;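 also: 0% = DMSO wells and 100% = marimastat wells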
* marks the source's active call; other numbers are inactive results; . = not tested or not shown. A selection: hits, their analogues and other compounds. The true share with any hit is near 4.7%.

SMILES	rCAG RNA binder	KLK7 zymogen act	ADAM17 inh	MPTP inh	ADAM10 inh	DSG3 Ab inh	ADAM10 ctr	ADAM17 confirm
CC(=O)c1cc(-c2ccccc2)n(CC(=O)NCc2ccc(Cl)cc2)c1C	8	0	1	.	-8	.	.	.
CCCCCCn1c(=O)n2n(c1=O)[C@@H]1CN(S(=O)(=O)c3ccc(C)cc3)C[C@]1(O)[C@@H](OC(=O)Nc1cccs1)C2	9	2	8	1	13	107	.	.
CCCCN(C(=O)C1CC(=O)N(c2ccc(C)cc2)C1)c1c(N)n(CCC)c(=O)[nH]c1=O (stereo not given)	6	0	11*	1	-1	113	-5	-2
COc1ccc(OC)c(NC(=O)CSc2nc3scc(C)c3c(=O)[nH]2)c1	28	0	-4	2	4	93	.	.
CC(C)c1cccc(-c2csc(C(O)c3ccc(F)c(F)c3)n2)c1 (stereo not given)	4	0	11*	1	16	.	24*	15*
COc1cc(NC(=O)Nc2nc(C(N)C3CCCCC3)cs2)cc(OC)c1OC (stereo not given)	31	0	-3	1	-8	.	.	.
CCOc1ccc(N(CC(=O)Nc2cccc(C)c2)S(C)(=O)=O)cc1	1	-1	9.0*	1	9	110	0	2
CCc1nc2c(OCC(=O)C(C)(C)C)cccn2c1N(C)C(=O)c1ccco1	-1	1	-3	1	-20	.	.	.
Cc1nc(N2C(=O)C(=O)/C(=C(/O)c3ccccc3)C2c2ccco2)sc1C (stereo not given)	19	0	1	-23	7	105	.	.
O=C(c1cn(Cc2ccccc2)nc1-c1ccc(Cl)cc1)N1CCN(c2ccccn2)CC1	4	1	9.5*	-1	0	104	16	6
CN(C)C(=O)C[C@@H]1C=C[C@@H](NC(=O)C2CCC2)[C@@H](CO)O1	2	0	-3	0	-17	.	.	.
O=S(=O)(Nc1nc2ccccc2s1)c1cc(F)ccc1F	25	0	2	2	10	.	.	.
CN1CCN(C(c2ccccn2)c2cc(Cl)c3cccnc3c2O)CC1 (stereo not given)	2	0	18*	-4	2	99	43*	45*
Cc1nc(NC(=O)CSc2nc3ccccc3s2)sc1C(=O)N(C)C	6	0	10*	0	2	115	10	7
O=C(O)CCC(=O)c1c[nH]c2ccccc12	1	-1	8.9*	0	1	96	9	20*
CCOc1ccc(Cl)cc1-c1cc(C(=O)Nc2ccc(OC)nc2)[nH]n1	6	0	0	0	2	.	.	.
O=C(NC1CCCC1)C(c1ccccc1)N(Cc1ccccc1)C(=O)c1csnn1 (stereo not given)	0	0	0	1	2	103	.	.
Cc1ccc(NC(=O)c2cc(-c3ccc(C)o3)nc3ccccc23)cc1	19	-1	0	-4	6	101	.	.
COc1ccccc1C1CC(c2ccc(Br)cc2)=NN1C(=O)c1cccnc1 (stereo not given)	2	1	9.7*	0	17	109	9	8
c1ccc(Cc2cnc(N3CCN(Cc4ccc5c(c4)OCCO5)CC3)nc2)cc1	4	1	11*	.	5	.	3	4
C[C@@H]1CN([C@@H](C)CO)C(=O)CCCn2nncc2CO[C@H]1CN(C)Cc1ccc(O)cc1	2	1	-1	.	2	.	.	.
C=CC[C@@H](CC(=O)N[C@H](CO)Cc1ccccc1)C(=O)N[C@H](COC(=O)[C@@H](CC=C)CC(=O)OC(C)(C)C)Cc1ccccc1	4	1	9.6*	0	10	106	19	8
COc1ccc(CNC(=O)C2CCN(S(=O)(=O)c3ccc4nc5c(c(C(=O)O)c4c3)CCCC5)CC2)cc1	19	0	-3	-2	-7	108	.	.
CC(=O)N1c2ccc(C)cc2Sc2c1ccc1ccccc21	2	1	12*	0	18	.	16	9.0*
CC(C)(C)c1ccc(Cn2nnc3c(=O)[nH]c(C4CCN(C(=O)c5ccco5)CC4)nc32)cc1	2	0	-1	-2	8	96	.	.
SMILES	rCAG RNA binder	KLK7 zymogen act	ADAM17 inh	MPTP inh	ADAM10 inh	DSG3 Ab inh	ADAM10 ctr	ADAM17 confirm
O=C(CN1C(=O)NC(c2ccccc2)(c2ccccc2)C1=O)NCc1ccc(F)cc1	2	0	1	-1	6	114	.	.
COc1cccc(C=NNC(=O)CSc2nc3ccccc3[nH]2)c1O	10	-2	10*	.	17	.	-7	0
CC(C)(C)NC(=O)c1cnn(-c2ccccc2)c1NC(=O)c1ccccc1	-2	0	-1	0	-1	103	.	.
C[C@@H]1CN([C@H](C)CO)C(=O)c2c(c3ccccc3n2C)-c2ccccc2CO[C@H]1CN(C)Cc1ccc(-c2ccccc2)cc1	7	0	8.9*	-2	8	98	17	8
COc1ccc(S(=O)(=O)N2CCN(C(=O)C3CC(=O)N(c4ccccc4F)C3)CC2)cc1OC (stereo not given)	2	0	1	-1	-12	.	.	.
Cc1cccc(NC(=O)C2(c3ccc([N+](=O)[O-])cc3)CCCC2)c1	1	0	9.3*	25	-4	101	10	7
CCc1ccc(N2CC(C(=O)Nc3ccc(C)c(S(=O)(=O)N4CCOCC4)c3)CC2=O)cc1 (stereo not given)	8	0	9.8*	5	7	105	2	3
COc1ccc(-c2cc(N3CCCC3)n3ncnc3n2)cc1	0	-1	-15	6	-56	100	.	.
O=S1(=O)CCN(Cc2ccc(Cl)cc2)CC1	4	0	9.2*	4	13	.	-8	1
Cc1nnsc1NC(=O)OCCCl	2	0	-1	0	2	.	.	.
CCN1CCN(C(=O)c2cc(COc3ccc4ncccc4c3)on2)CC1	-3	0	-3	11	-2	97	.	.
CCOC(=O)c1c(NC(=O)CSc2c[nH]c3ccccc23)sc2c1CCC2	16	2	9.8*	2	18	98	34*	21*
